Hits are enriched below; roughly 21% of the tested compounds scored in any of these assays.
CHX counter: Cycloheximide Counterscreen for Small Molecule Inhibitors of Shiga Toxin; max response, %; cell reporter, cycloheximide protein synthesis inhibition counterscreen; AID 2314, 2010; 300,000 tested, 12% active; in the data active means max response mostly above about 13%, no sharp cut-off; inactive means mostly below about 14%; further: read at 38.3 µM for the half of the compounds with a filed dose
NS1 function inh: qHTS Assay for Inhibitors of Influenza NS1 Protein Function | 270,000 tested, 0.4% active | Potency, µM (highest dose often 46.1 µM); calls by dose curve; further: actives are rising curves; nearly all actives have a fitted effect of over 50% in size
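In this qHTS, NS1 from influenza A is expressed in budding yeast, where it slows growth. Cells are switched from glucose to 2% galactose medium (pH 6.0, -URA), treated with compound, and growth recovery is read at OD600.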
Pf growth 48h: Primary qHTS for delayed death inhibitors of the malarial parasite plastid, 48 hour incubation. P. falciparum luciferase growth in erythrocytes, 48 h. 310,000 tested, 5.9% active. AID 504832, 2011. Potency, µM (doses to about 28.7 µM), actives largely listed as inhibitors
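Cell-based growth assay: transgenic P. falciparum expressing firefly luciferase, cultured in red cells within RPMI 1640 containing 0.5% w/v Albumax, 24 mM bicarbonate and gentamycin. A drop in luciferase activity indicates inhibition.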
SARS PLP yeast: qHTS of Yeast-based Assay for SARS-CoV PLP | S. cerevisiae expressing SARS-CoV PLpro, growth rescue | Potency, µM (doses to about 32.9 µM), hits mostly activators | 330,000 tested, 0.19% active; calls by dose curve; further: nearly all actives have a fitted effect of over 55% in size
Pf growth 96h: Primary qHTS for delayed death inhibitors of the malarial parasite plastid, 96 hour incubation; P. falciparum luciferase reporter growth, 96 h; Potency, µM (highest dose often 28.7 µM), usual class: inhibitors; 320,000 tested, 6.9% active; AID 504834, 2011
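Two-generation exposure (96 h) targets delayed-death phenotype. Reporter parasites carrying integrated firefly luciferase, in red cells at 2% hematocrit and 0.05% parasitemia final, kept at 37 C, 5% CO2; luminescence loss indicates inhibition.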
Shiga inhibitor: A qHTS for Small Molecule Inhibitors of Shiga Toxin; inhibition, % at 38.7 µM; Vero cells, Shiga toxin protein synthesis inhibition reporter; 290,000 tested, 9.2% active; in the data active means inhibition mostly above about 28%, no sharp cut-off; inactive means mostly below about 43%
Numbers stand for hits. Unless noted, the call rests on the fitted dose curve; in most records, active means well fitted inhibition curve with a large enough effect; inconclusive means small, poorly fitted or top-dose-only effect, or another doubt; inactive means no such curve, though single readings can be large or run the other way.

`NCC12CC3CC(C1)CC(c1ccc(Br)cc1)(C3)C2` gave CHX counter inactive, NS1 function inh inactive, Pf growth 48h inactive, SARS PLP yeast inactive, Pf growth 96h inactive and Shiga inhibitor inactive.
`c1ccc(-c2ccc(-c3nccc4ccccc34)[nH]2)cc1` gave CHX counter 28.8, NS1 function inh inactive, Pf growth 48h inactive, SARS PLP yeast inactive, Pf growth 96h inactive and Shiga inhibitor inactive.
For COC(=O)c1cc(S(=O)(=O)N2CCC(c3ccccc3)C2)c[nH]1 (stereo not drawn) the results were CHX counter inactive, NS1 function inh inactive, Pf growth 48h inactive, SARS PLP yeast inactive, Pf growth 96h inactive and Shiga inhibitor inactive.
For O=c1c(-c2ccc3c(c2)OCCO3)coc2c(CN3CCOCC3)c(O)ccc12 the results were CHX counter 39.1, NS1 function inh inactive, Pf growth 48h inactive, SARS PLP yeast inactive, Pf growth 96h 11.7µM and Shiga inhibitor 32.9.
For COc1ccc(CCNC(=O)C2CCN(S(=O)(=O)N3CCC4(CC3)OCCO4)CC2)cc1OC the results were CHX counter inactive, NS1 function inh inactive, Pf growth 48h inconclusive, SARS PLP yeast inactive, Pf growth 96h inactive and Shiga inhibitor inactive.
Screening CN(c1cnn(-c2ccccc2)c(=O)c1Cl)n1cccc1 returned CHX counter 34, NS1 function inh inactive, Pf growth 48h inactive, SARS PLP yeast inactive, Pf growth 96h inactive and Shiga inhibitor 56.
Screening CCNC(=S)NNC(=O)c1cc(-c2cccnc2)nc2ccccc12 returned CHX counter inactive, Pf growth 48h inactive, SARS PLP yeast inactive, Pf growth 96h inactive and Shiga inhibitor inactive.
`CC(C)(C)c1ccc(OCc2ccc(C(=O)Nc3cccnc3)o2)cc1` gave CHX counter 75.4, NS1 function inh inactive, Pf growth 48h inconclusive, SARS PLP yeast inactive, Pf growth 96h inactive and Shiga inhibitor 157.2.
C=C(C)COc1ccc2c(CC)cc(=O)oc2c1C was read as CHX counter inactive, NS1 function inh inactive, Pf growth 48h inactive, SARS PLP yeast inactive, Pf growth 96h inactive and Shiga inhibitor inactive.
`Brc1ccc(-c2nnc(Cc3ccccc3)o2)cc1` gave CHX counter 58, NS1 function inh inactive, Pf growth 48h inactive, SARS PLP yeast inactive, Pf growth 96h inactive and Shiga inhibitor 81.
Screening COc1ccccc1NC(=O)C(C)NS(=O)(=O)c1ccc(Cl)cc1 (stereo not drawn) returned CHX counter inactive, NS1 function inh inactive, Pf growth 48h inconclusive, SARS PLP yeast inactive, Pf growth 96h inconclusive and Shiga inhibitor inactive.
CCOC(=O)C1=C(C)NC(C)=C(C(=O)OCC)C1c1sccc1C was read as CHX counter inactive, NS1 function inh inactive, Pf growth 48h 5.2µM, SARS PLP yeast inactive, Pf growth 96h inactive and Shiga inhibitor inactive.
`COC(=O)c1cc(-c2cccs2)[nH]n1` gave CHX counter 31, NS1 function inh inactive, Pf growth 48h inactive, SARS PLP yeast inactive, Pf growth 96h inactive and Shiga inhibitor inactive.
Cc1nc(C(C)NC(=O)CCc2nnc(Cc3c[nH]c4ccccc34)o2)cs1 (stereo not drawn) was read as CHX counter inactive, NS1 function inh inactive, Pf growth 48h inactive, SARS PLP yeast inactive, Pf growth 96h 4.65µM and Shiga inhibitor inactive.
COC(=O)C(CCSC)NC(=O)Cn1ncc2c(=O)oc3ccccc3c21 (stereo not drawn) was read as CHX counter inactive, NS1 function inh inactive, SARS PLP yeast inactive, Pf growth 96h 11.7µM and Shiga inhibitor inactive.
Screening Nc1ncnc2c1c(-c1ccc(Oc3ccccc3)cc1)cn2C1CCCC1 returned NS1 function inh inconclusive, Pf growth 48h 8.3µM and Pf growth 96h 5.2µM.
Screening O=C(NCc1ccc2c(c1)OCO2)C1CCN(S(=O)(=O)N2CCOCC2)CC1 returned CHX counter inactive, NS1 function inh inactive, Pf growth 48h inactive, SARS PLP yeast inactive, Pf growth 96h 3.7µM and Shiga inhibitor inactive.
O=C(CCNC(=O)C1CCN(S(=O)(=O)c2ccccc2)CC1)NCc1cccc(C(F)(F)F)c1 was read as CHX counter inactive, NS1 function inh inactive, Pf growth 48h inactive, SARS PLP yeast inactive, Pf growth 96h inactive and Shiga inhibitor inactive.
O=C(NCCc1ccc(C(F)(F)F)cc1)C1CCC(=O)N(CCc2cccc(F)c2)C1 (stereo not drawn) was read as CHX counter 16, NS1 function inh inactive, Pf growth 48h inactive, SARS PLP yeast inactive, Pf growth 96h inactive and Shiga inhibitor inactive.
C=CCn1c(-c2cccc(OC)c2)n[nH]c1=S was read as CHX counter inactive, NS1 function inh inactive, Pf growth 48h inactive, SARS PLP yeast inactive, Pf growth 96h inactive and Shiga inhibitor inactive.
Screening COCc1c(Br)c(C)nc(OCC(=O)N/N=C/c2cc(C)n(-c3ccc([N+](=O)[O-])cc3)c2C)c1C#N returned CHX counter inactive, NS1 function inh inactive, Pf growth 48h 12µM, SARS PLP yeast inactive, Pf growth 96h inconclusive and Shiga inhibitor inactive.
CCOC(=O)Cc1ccc(-c2ccccc2)cc1 was read as Pf growth 48h inactive and Pf growth 96h inconclusive.
Cc1cc(C)c2oc(C(=O)Nc3ccc(S(=O)(=O)N4CCCC(C)C4)cc3)cc(=O)c2c1 (stereo not drawn) was read as CHX counter inactive, NS1 function inh inactive, Pf growth 48h inactive, SARS PLP yeast inactive, Pf growth 96h inactive and Shiga inhibitor inactive.
`CCCN1CCC(=O)N([C@H](COc2ccccc2)CC(C)C)CC1` gave CHX counter inactive, NS1 function inh inactive, Pf growth 48h inactive, SARS PLP yeast inactive, Pf growth 96h inactive and Shiga inhibitor inactive.
Screening CCN(CC)C(=O)COc1ccc(-c2nnc(N3CCCCC3)c3ccccc23)cc1 returned CHX counter inactive, NS1 function inh inactive, Pf growth 48h inconclusive, SARS PLP yeast inactive, Pf growth 96h inactive and Shiga inhibitor inactive.
Screening COc1cccc(C(=O)Nc2nnc(-c3ccccc3)s2)c1OC returned CHX counter 43, NS1 function inh inactive, Pf growth 48h inactive, SARS PLP yeast inactive, Pf growth 96h inactive and Shiga inhibitor 41.
Screening Cc1c(C(=O)NC2=NCCS2)oc2ccccc12 returned CHX counter 32.6, NS1 function inh inactive, Pf growth 48h inactive, SARS PLP yeast inactive, Pf growth 96h inactive and Shiga inhibitor 55.5.
Screening CN(C)C(C)(C)/C=C/C(O)(c1ccccc1)c1ccccc1 returned CHX counter inactive, NS1 function inh inactive, Pf growth 48h inactive, SARS PLP yeast inactive, Pf growth 96h inactive and Shiga inhibitor inactive.
`Cc1cc(C)c2c(N)c(C(=O)c3cccc(Cl)c3)sc2n1` gave CHX counter inactive, NS1 function inh inactive, Pf growth 48h inactive, SARS PLP yeast inactive, Pf growth 96h inconclusive and Shiga inhibitor inactive.

Assay outcomes (PubChem)
